Anthrax LF inh2: inhibitors of Bacillus anthracis lethal factor protease; P15917; multiplex microsphere protease cleavage assay, LF; inhibition, % at 10 µM; 360,000 compounds, 0.12% hits; AID 588501; further: plate controls were buffer without enzyme for full effect and enzyme alone for no effect
Bead autofluor: counter-screen for toxin protease inhibitors: compound fluorescence; compound autofluorescence counterscreen, microsphere flow cytometry; stronger effect = higher value; fluorescence intensity (test concentration not listed); 360,000 compounds, 3.1% hits; AID 624483; in the data active means fluorescence intensity above about 16000; inconclusive means no clear call, values can overlap the other calls
BoNT-A LC inh2: BoNT A light chain protease inhibition. multiplex microsphere protease substrate cleavage, flow cytometry. inhibition, % at 10 µM. 360,000 compounds, 0.17% hits; further: plate controls were buffer without enzyme for full effect and enzyme alone for no effect
PriA SSB inh: K. pneumoniae PriA-SSBct interaction inhibition; AlphaScreen SSBct-PriA binding, biotinylated peptide; inhibition, % at 33 µM; 430,000 compounds, 0.6% hits; AID 1272365; in the data active means inhibition mostly above about 37%, no sharp cut-off; inactive means mostly below about 20%;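 further: plate controls were negative control peptide for no effect and reference peptide for full effect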
BoNT F protease: inhibitors of Botulinum neurotoxin F light chain protease; Multiplex microsphere protease cleavage assay, flow cytometry; inhibition, % at 10 µM; 360,000 compounds, 0.22% hits; in the data active means inhibition above about 35%, passing the limit was not always enough; inconclusive means no clear call, values can overlap the other calls; further: plate controls were buffer without enzyme for full effect and enzyme alone for no effect
Numbers without * were called inactive; ? = inconclusive; / = no result shown. An excerpt weighted towards active compounds, which were near 3.1% of everything screened. Unless noted, no stated cut-off is given here; in the data, active means inhibition above about 30%; inconclusive means no clear call, values can overlap the other calls; inactive means below that.

SMILES	Anthrax LF inh2	Bead autofluor	BoNT-A LC inh2	PriA SSB inh	BoNT F protease
COC(=O)[C@H](CCSC)NC(=O)NCCc1ccc(F)cc1	-2	23311*	-1	-8	-2
COc1cccc(C(=O)Nn2cnnc2)c1	-2	4632	0	-5	-7
NS(=O)(=O)c1ccc(Nc2ccc3cc(S(=O)(=O)N4CCCCC4)ccc3n2)cc1	-2	6383	-2	-15	-3
Cc1ccc(C)c(S(=O)(=O)Nc2ccc(C(=O)N3CCN(C(=O)c4ccco4)CC3)cc2)c1	/	/	/	6	/
COc1ccc(C(O)c2nc(/C=C/c3ccc(C(F)(F)F)cc3)cs2)cc1 (stereo not given)	-6	3503	0	/	-5
O=C(NCc1ccccn1)c1cc(S(=O)(=O)N2CCN(c3ccccc3)CC2)ccc1Cl	-4	22854*	?	9	-2
O=C(CSc1nc2c(c(=O)[nH]1)CCC2)Nc1ccc(F)cc1	-2	4196	-1	2	-12
CCOC(=O)C1=C(C)NC(C)=C(C(=O)OCC)C1/C=C/c1ccccc1OC	0	2545	0	-25	-2
O=C1C(=NS(=O)(=O)c2cccs2)C([n+]2ccccc2)=C([O-])c2ccccc21	/	/	/	3	/
O=C1C(=C(c2ccccc2)c2ccccc2)Nc2ccccc21	-4	3167	0	42*	-1
CCn1c(SCC(=O)NC2CCCCC2)nnc1-c1cc2cccc(OC)c2o1	-3	4559	1	-9	28
COc1nc(-c2ccccc2)ccc1-c1noc(-c2cccnc2)n1	-2	23960*	-2	-2	-5
Cc1ccc(OCC(=O)N2CCN(C3=NS(=O)(=O)c4ccccc43)CC2)cc1	-2	20779*	0	-23	-3
CC(=O)Nc1ccc(NC(=O)COC(=O)c2c(C)nn(-c3ccccc3)c2C)cc1	-2	2061	0	8	0
Cc1cc(C2C(C#N)=C(N)Oc3n[nH]c(C)c32)c(C)s1 (stereo not given)	3	2163	0	6	9
CCOc1ccc(/C=C/C(=O)Nc2c(C)cc(C)cc2Cl)cc1OC	/	/	/	-19	/
O=C(COc1ccccc1)NCC[C@H](O)c1cccs1	/	/	/	-16	/
CCOC(=O)c1sc(NC(=O)c2ccc(SC)cc2)cc1C	/	/	/	5	/
O=S(=O)(NCC1CCCN1c1ccccc1)c1ccc(OC(F)(F)F)cc1 (stereo not given)	/	/	/	18	/
COc1ccccc1-c1c(C)oc2c(CN3CCN(CCO)CC3)c(O)ccc2c1=O	-11	3251	0	-18	-9
Oc1ccc(/C=N/Nc2ccnc3cc(Cl)ccc23)cc1O	-67	2818	-3	/	-111
Cc1cc(C)c(C)c(S(=O)(=O)N2CCN(Cc3nc4ccccc4[nH]3)CC2)c1C	-1	22533*	?	-13	2
C=CCn1c(CCNC(=O)c2cccs2)nnc1SCC(=O)c1ccc(Cl)cc1	0	23328*	0	14	1
CCCCCCc1cc2cc(-c3nnc(-c4ccccc4OC)o3)c(=O)oc2cc1O	4	22218*	?	-10	0
CCCC(=O)N1CCN(c2oc(-c3ccc(COc4ccccc4C)o3)nc2C#N)CC1	/	/	/	-12	/
SMILES	Anthrax LF inh2	Bead autofluor	BoNT-A LC inh2	PriA SSB inh	BoNT F protease
CCN(CC)c1ccc(C=Nc2cc(C)cc(C)c2)c(O)c1	24	3216	50*	7	13
CN1C(=S)SC(C)(NO)C1(C)C (stereo not given)	-6	18153*	-9	-18	-11
COc1cccc(CSc2nc(C)c(CC(=O)Nc3cccnc3)c(=O)[nH]2)c1	/	/	/	-14	/
CCOC(=O)c1oc2ccccc2c1NC(=O)c1ccc(S(=O)(=O)N2CCCCCC2)cc1	/	/	/	3	/
CCCCC(=O)C1C(=O)NC(=O)NC1=O	-3	19202*	2	-1	3
O=C1CCCC(O)=C1N=Nc1ccc(C(=O)O)cc1	-7	5984	-1	2	-5
CCOC(=O)N1CCN(Cc2ccccc2Cl)CC1	-1	22232*	0	-16	0
COc1ccc(-c2csc(N(CCCN(C)C)C(=O)c3cccs3)n2)cc1	0	21006*	?	-9	-6
COc1cc(/C=C2\SC(=S)N(CCC(=O)N3CCCCC3)C2=O)cc(OC)c1OC	28	5345	30*	-3	18
CC(C)COC(=O)c1ccc(NC(=O)C23CCC(C)(C(=O)C2=O)C3(C)C)cc1 (stereo not given)	/	/	/	12	/
CCc1cc(/C(Cc2ccccn2)=N\O)c(O)cc1O	-2	18010*	?	/	-14
Cc1ccc(NC(=O)CN2C(=O)S/C(=C/c3ccc(-c4cc(C(=O)O)ccc4C)o3)C2=O)cc1C	-4	16807*	0	-6	-1

Bioassay records deposited in PubChem by several laboratories.
